Screening results from PubChem BioAssay.
PINK1 expr mod – changes PINK1 expression; PINK1 immunofluorescence, high-content cytometry, 24 h; Potency, µM (top dose mostly 76.6 µM), most hits filed as activators; hit rate 0.2% among 410,000; active means well fitted activation curve with a large enough effect; inconclusive means small, poorly fitted or top-dose-only effect; cell line not stated here; further: nearly all actives have a fitted effect of over 65% in size
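Decision-based qHTS: stable cells, 24 h exposure to five compound concentrations, CCCP as control. Fixed cells stained for PINK1 plus nuclear, mitochondrial and cell markers, cytometer read.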
A549 viability – counter-screen for Nrf2 inhibitors: cytotoxicity in A549 cells. A549 ARE-Fluc cells, CellTiter-Fluor viability, 18-24 h. Potency, µM (highest dose often 46 µM), hits mostly inhibitors. hit rate 0.16% among 390,000
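A549 ARE-Fluc cells in 5% FBS OPTI-MEM, 5000 cells/well, rested 2 h then exposed to compounds in concentration-response for 18-24 h at 37 °C. Viability by CellTiter-Fluor fluorescence (Ex 405/Em 525) after 30 min; luciferase luminescence (BugLite, 15 min, RT) read afterwards.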
Nrf2 ARE act – activates Nrf2 signaling | Potency, µM (top dose mostly 46.1 µM), hits mostly activators | AID 624171 | hit rate 0.31% among 410,000 | AREc32 ARE-luciferase reporter (MCF7-derived line), luminescence, 24 h; further: nearly all actives have a fitted effect of over 65% in size
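AREc32 cells carrying an ARE-driven firefly luciferase, 1000 cells/well in OPTI-MEM with 5% FBS, dosed after overnight attachment and incubated 24 hr at 37 deg C. Steady-Glo luminescence read after 30 min at RT.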
Epigenetic reg – derepresses silenced GFP reporter in murine cells. murine LDR cells, GFP reporter derepression, 30 h. Potency, µM (highest dose often 53.9 µM), usual class: activators. hit rate 0.2% among 280,000. AID 1865; further: nearly all actives have a fitted effect of over 60% in size
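GFP-positive cell count by laser-scanning cytometry (objects 20–120 um) after 30 h, 37 C compound exposure of murine LDR cells; reporter is CMV-GFP integrated at a silenced locus, inducible by HDAC or DNMT inhibitors.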
Nrf2 block – Nrf2 pathway inhibition; A549 ARE-Fluc reporter, luciferase luminescence, 18-24 h; Potency, µM (highest dose often 46 µM), most hits filed as inhibitors; hit rate 2.1% among 360,000; AID 504444; further: nearly all actives have a fitted effect of over 60% in size
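In this cell-based qHTS, ARE-driven firefly luciferase in A549 cells reports Nrf2 activity; the luminescent signal after BugLite lysis is the measured value, with a prior CellTiter-Fluor read for cell health.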
A number is an active result; - = inactive; ? = inconclusive; . = no result shown. This is a sample that favours compounds with a hit; in the whole collection about 2.4% have one here. Unless noted, the call rests on the fitted dose curve; in most records, active means well fitted curve in the direction sought with a large enough effect; inconclusive means small, poorly fitted or top-dose-only effect, or another doubt; inactive means no such curve, though single readings can be large; an effect the other way counts as inactive or inconclusive.

SMILES	PINK1 expr mod	A549 viability	Nrf2 ARE act	Epigenetic reg	Nrf2 block
COc1ccccc1NC(CC(=O)c1ccccc1)C(=O)OCC(=O)c1ccc(C)c(C)c1 (stereo unspecified)	-	-	13µM	-	?
Cc1cc(NCc2ccccn2)n2nc(C)c(-c3ccc(Cl)cc3)c2n1	-	-	-	?	16µM
COc1cc(OC)c(OC)cc1/C=C/c1cc[n+](C)c2ccccc12	-	.	.	.	.
OCCN1CCN(c2ncnc3c2c(-c2ccccc2)cn3-c2ccc(F)cc2)CC1	-	?	-	-	?
N=c1c(S(=O)(=O)c2ccc(Cl)cc2)cc2c(=O)n3ccccc3nc2n1Cc1cccnc1	40µM	-	-	.	-
COCc1nnc(NC(=O)c2ccc(S(=O)(=O)N(C)Cc3ccccc3)cc2)o1	-	?	-	.	?
Cc1cc2c(s1)c1cnn(Cc3ccc(F)cc3)c(=O)c1n2C	.	-	.	.	-
Cc1ncc2c(c1CNC(=O)c1ccc3c(c1)OCO3)CCN(C(=O)C1Cc3ccccc3O1)C2 (stereo unspecified)	-	.	.	.	.
COc1cc(C2C(C(=O)Nc3ccc(C)cc3C)=C(C)Nc3nc(SCc4ccccc4)nn32)cc(OC)c1OC (stereo unspecified)	-	-	-	-	-
CNC(=O)c1cccc(NC(=O)c2cc(-c3ccccc3)nc3c2cnn3C(C)C)c1	-	-	-	.	20.6µM
Cc1ccc(NC(=O)CSc2nnc(-c3ccccc3)n2C)cc1	-	.	.	.	.
Cc1ccc(-c2csc(NC(=S)NC(=O)/C=C/c3ccco3)n2)cc1	-	?	-	-	.
Cc1nc2cc(NS(=O)(=O)c3cccc4cccnc34)ccc2s1	-	-	-	.	26µM
O=C(COc1ccc(S(=O)(=O)NC2CCCCC2)cc1)N1CCN(c2ccc(F)cc2)CC1	-	-	-	-	15µM
COc1ccc(NC(=O)c2sc3nc4c(cc3c2N)CN(Cc2ccccc2)CC4)cc1OC	-	-	-	18µM	-
Cc1ccc(S(=O)(=O)N2CCN(c3nc(-c4cccs4)nc(C)c3C)CC2)cc1	-	-	.	.	-
COc1cc(/C=C2/SC(=S)N(Cc3ccccc3)C2=O)cc(Cl)c1O	-	?	-	.	?
O=C(CN1C(=O)c2ccccc2S1(=O)=O)c1ccc(Cl)cc1Cl	-	-	-	.	11.6µM
O=C(CSC1=Nc2ccccc2C2CC=NN12)NCc1ccco1 (stereo unspecified)	-	-	0.63µM	.	?
Cc1ccc(NC(=O)/C(C#N)=C/c2ccsc2)c(C)c1	-	-	?	-	-
O=C(Cn1c(=O)n(-c2ccccc2)c(=O)c2ccc(C(=O)NCc3ccc4c(c3)OCO4)cc21)Nc1ccc(Br)cc1	-	-	-	15.8µM	-
O=C(Nc1cccc(-c2nc3ccccc3o2)c1)c1ccc(N2C(=O)C3C4C=CC(C4)C3C2=O)cc1 (stereo unspecified)	?	?	-	-	9.2µM
Cn1c(N/N=C/c2cc3ccccc3nc2Cl)nc2ccccc21	35µM	-	-	?	-
Cc1ccc(OC(C)c2nnc(N)s2)cc1Cl (stereo unspecified)	-	-	-	-	16µM
CCN(CC)S(=O)(=O)c1cccc(NC(=O)CNc2cccc(S(=O)(=O)N3CCCC3)c2)c1	-	?	-	.	25.9µM
SMILES	PINK1 expr mod	A549 viability	Nrf2 ARE act	Epigenetic reg	Nrf2 block
CC1(C)SC(=S)N(/N=C/c2ccccc2)C1N(O)C(=O)Nc1ccc([N+](=O)[O-])cc1 (stereo unspecified)	32µM	?	-	-	?
COc1cc(/C=C/C(=O)/C=C(O)/C=C/c2ccc(O)c(OC)c2)ccc1O	?	-	?	32µM	-
COC(=O)c1cc(CNC(=O)c2ccccc2)cc(NC(=O)c2ccccc2OC)c1	-	.	.	.	.
COc1cc2ncnc(NCc3ccccc3)c2cc1OC	-	-	-	-	?
CCOc1ccccc1N(C(=O)c1snc(C(N)=O)c1N)C(C(=O)NCCC(C)C)c1ccco1 (stereo unspecified)	-	?	-	-	26µM
CCOC(=O)c1sc(NC(=O)c2ccc(S(=O)(=O)N3CCCCCC3)cc2)nc1-c1ccccc1	-	-	-	-	?
O=C(CN1C(=O)c2ccccc2S1(=O)=O)c1ccc(F)cc1	-	-	-	-	13µM
CCn1c(-c2ccccc2F)nc2cc(NC(C)=O)cc(C(=O)NC(c3ccccn3)C(F)(F)F)c21 (stereo unspecified)	-	.	.	.	.
COc1ccc2c(c1)-c1nc(-n3ncc(C(=O)NCc4cccc(C)n4)c3C3CC3)ncc1CC2	-	.	.	.	.
O=C(/C=C1\NC2(CCCC2)Cc2ccccc21)C(=O)N/N=C/c1ccccc1O	-	?	-	-	15µM
COc1ccc(NC(=O)c2ccc(CN3CCc4ccccc4C3)cc2)cc1OC	-	-	-	.	21µM
COCc1ccc(C(=O)Nc2cccc(S(=O)(=O)N(C)c3ccccc3)c2)cc1	-	-	-	.	18µM
Cc1cc(NC(=O)c2ccc(F)cc2F)n(-c2nc3ccccc3[nH]2)n1	?	-	-	-	.
CCc1nc2cc(C(=O)N[C@H]3CCCCNC3=O)cc(NC(=O)c3ccccc3OC)c2n1C	-	.	.	.	.
CN(CC(=O)Nc1cccc(F)c1)C(=O)c1cccc(S(=O)(=O)N2CCN(c3ccc(F)cc3)CC2)c1	-	?	-	.	16µM
COc1ccc(C2C3C=CCC(c4ccccc4)C3C(=O)N2Cc2ccccc2)cc1Cl (stereo unspecified)	.	?	.	.	20.6µM
O=C1/C(=C/c2ccc(O)c([N+](=O)[O-])c2)SC(=S)N1Cc1ccccc1	32µM	-	-	-	-
Cc1ccc(NC(=O)CNc2cccc(Br)c2)cc1S(=O)(=O)N1CCOCC1	-	?	-	.	20.6µM
CN1C(=O)c2cccc(NCCCCCCN3C(=O)c4ccccc4C3=O)c2C1=O	?	-	-	-	.
Cc1nnc(NC(=O)c2ccc(S(=O)(=O)N3CCCCCC3)cc2)o1	-	-	-	-	-
COc1cc(NC(=O)CCc2c(C)nc3cc(-c4ccccc4)nn3c2C)cc(OC)c1OC	-	-	-	-	2.59µM
O=C(Nc1ccccc1)Nc1nc(Nc2cc(F)cc(F)c2)nc(NC2CCCC2)n1	.	-	.	.	-
Cc1ccc2nc(N/N=C\c3ccc([N+](=O)[O-])o3)nc(-c3ccccc3)c2c1	-	23µM	-	-	?
CSc1ncccc1C(=O)N1CCOc2ccc(C(C)(O)CCn3cccn3)cc2C1 (stereo unspecified)	-	.	.	.	.
